Data reported in the supplement of paper PMC6411743.
± gives the standard deviation of the averaged measurements. The full data set covers some 6,200 targets. This sample favours those with the largest changes.

Columns and labels:
Assay in all cases: NP40-soluble protein abundance relative to vehicle (solubility fold change) (ratio); higher = more soluble protein in presence of AMP-PNP
[1] = tested on: A0A087WZ62
Outline: (§1)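 Eight concentrations, 0.1 to 10 mM, were tested on Jurkat crude lysate for 10 min at room temperature and then 3 min at 37 °C, in three independent experiments. The lysate was solubilised with 0.8% NP40 and benzonase, ultracentrifuged, and the supernatant TMT-labelled for LC-MS/MS. Each value is the fold change against the detergent-processed vehicle in its own replicate, from vsn-normalised intensities.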

[2] = molecular target: T1, A0A087X0V5|P29728|P29728-2 (UniProt P29728)
T1 sequence (whole entry): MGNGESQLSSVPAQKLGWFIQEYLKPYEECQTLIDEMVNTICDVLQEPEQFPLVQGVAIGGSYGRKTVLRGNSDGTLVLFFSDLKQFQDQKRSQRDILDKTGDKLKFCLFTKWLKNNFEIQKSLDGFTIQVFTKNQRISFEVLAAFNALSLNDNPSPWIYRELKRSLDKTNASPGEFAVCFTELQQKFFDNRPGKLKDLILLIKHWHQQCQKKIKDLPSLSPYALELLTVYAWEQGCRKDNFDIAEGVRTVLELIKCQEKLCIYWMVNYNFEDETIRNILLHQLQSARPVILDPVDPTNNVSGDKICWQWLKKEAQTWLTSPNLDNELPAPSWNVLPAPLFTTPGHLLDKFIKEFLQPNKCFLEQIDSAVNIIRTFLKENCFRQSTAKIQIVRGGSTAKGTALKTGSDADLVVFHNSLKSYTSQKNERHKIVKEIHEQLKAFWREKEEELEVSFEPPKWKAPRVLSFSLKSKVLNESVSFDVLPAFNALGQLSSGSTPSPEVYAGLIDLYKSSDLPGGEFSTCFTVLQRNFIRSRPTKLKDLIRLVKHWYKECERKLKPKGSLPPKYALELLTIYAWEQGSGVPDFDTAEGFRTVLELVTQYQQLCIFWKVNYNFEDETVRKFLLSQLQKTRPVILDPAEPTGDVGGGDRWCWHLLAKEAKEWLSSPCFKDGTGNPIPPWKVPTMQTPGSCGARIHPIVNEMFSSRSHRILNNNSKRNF
Outline: as §1

[3] = molecular target: A0A087X1K6|H0YK05|Q9Y2Y9 (UniProt Q9Y2Y9)
Outline: as §1

[4] = molecular target: A0A087X1Z1|A0A0G2JPW5|A0A0G2JQX1|A0A0G2JSA7|Q96RT8|Q96RT8-2 (UniProt Q96RT8)
Outline: as §1

[5] = molecular target: A0A096LP25|Q2M2I8|Q2M2I8-2 (UniProt Q2M2I8)
Outline: as §1

A0A087X1Z1|A0A0G2JPW5|A0A0G2JQX1|A0A0G2JSA7|Q96RT8|Q96RT8-2, sequence (Q96RT8 whole entry, one chain of several): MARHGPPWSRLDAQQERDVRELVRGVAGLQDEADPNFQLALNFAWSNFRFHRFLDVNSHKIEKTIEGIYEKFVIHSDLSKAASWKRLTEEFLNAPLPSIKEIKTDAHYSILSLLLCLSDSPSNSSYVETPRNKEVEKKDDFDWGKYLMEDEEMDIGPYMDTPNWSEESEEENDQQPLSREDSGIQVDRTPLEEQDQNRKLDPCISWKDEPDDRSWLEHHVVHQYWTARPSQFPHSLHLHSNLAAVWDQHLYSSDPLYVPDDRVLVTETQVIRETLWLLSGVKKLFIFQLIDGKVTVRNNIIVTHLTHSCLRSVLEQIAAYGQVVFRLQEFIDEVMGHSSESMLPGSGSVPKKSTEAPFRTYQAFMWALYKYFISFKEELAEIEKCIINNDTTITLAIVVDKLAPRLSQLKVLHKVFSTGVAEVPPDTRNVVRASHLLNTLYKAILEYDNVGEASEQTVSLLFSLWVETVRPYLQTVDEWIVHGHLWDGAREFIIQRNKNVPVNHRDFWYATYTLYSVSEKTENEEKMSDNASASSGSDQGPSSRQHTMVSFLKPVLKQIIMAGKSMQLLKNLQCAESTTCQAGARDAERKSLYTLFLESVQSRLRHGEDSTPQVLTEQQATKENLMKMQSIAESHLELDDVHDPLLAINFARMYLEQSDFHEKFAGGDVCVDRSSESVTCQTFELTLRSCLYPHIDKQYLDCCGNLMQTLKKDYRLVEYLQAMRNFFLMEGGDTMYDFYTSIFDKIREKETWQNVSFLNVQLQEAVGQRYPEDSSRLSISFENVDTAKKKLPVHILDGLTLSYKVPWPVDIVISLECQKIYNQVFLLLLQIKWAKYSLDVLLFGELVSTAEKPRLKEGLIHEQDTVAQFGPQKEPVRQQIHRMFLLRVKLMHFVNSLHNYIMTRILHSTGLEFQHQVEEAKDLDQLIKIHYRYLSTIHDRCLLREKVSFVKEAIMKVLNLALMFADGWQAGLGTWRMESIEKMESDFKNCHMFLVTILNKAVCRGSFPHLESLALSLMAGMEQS
A0A087X1K6|H0YK05|Q9Y2Y9, sequence (Q9Y2Y9 whole entry, one chain of several): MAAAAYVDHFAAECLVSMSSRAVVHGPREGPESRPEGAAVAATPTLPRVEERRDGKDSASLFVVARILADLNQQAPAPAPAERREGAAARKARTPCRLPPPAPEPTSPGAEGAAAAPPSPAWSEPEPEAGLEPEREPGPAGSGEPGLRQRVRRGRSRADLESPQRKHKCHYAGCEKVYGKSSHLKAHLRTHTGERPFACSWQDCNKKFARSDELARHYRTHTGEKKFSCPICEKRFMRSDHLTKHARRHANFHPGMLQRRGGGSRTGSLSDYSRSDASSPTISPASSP
A0A096LP25|Q2M2I8|Q2M2I8-2, sequence (Q2M2I8 whole entry, looked up, one chain of several): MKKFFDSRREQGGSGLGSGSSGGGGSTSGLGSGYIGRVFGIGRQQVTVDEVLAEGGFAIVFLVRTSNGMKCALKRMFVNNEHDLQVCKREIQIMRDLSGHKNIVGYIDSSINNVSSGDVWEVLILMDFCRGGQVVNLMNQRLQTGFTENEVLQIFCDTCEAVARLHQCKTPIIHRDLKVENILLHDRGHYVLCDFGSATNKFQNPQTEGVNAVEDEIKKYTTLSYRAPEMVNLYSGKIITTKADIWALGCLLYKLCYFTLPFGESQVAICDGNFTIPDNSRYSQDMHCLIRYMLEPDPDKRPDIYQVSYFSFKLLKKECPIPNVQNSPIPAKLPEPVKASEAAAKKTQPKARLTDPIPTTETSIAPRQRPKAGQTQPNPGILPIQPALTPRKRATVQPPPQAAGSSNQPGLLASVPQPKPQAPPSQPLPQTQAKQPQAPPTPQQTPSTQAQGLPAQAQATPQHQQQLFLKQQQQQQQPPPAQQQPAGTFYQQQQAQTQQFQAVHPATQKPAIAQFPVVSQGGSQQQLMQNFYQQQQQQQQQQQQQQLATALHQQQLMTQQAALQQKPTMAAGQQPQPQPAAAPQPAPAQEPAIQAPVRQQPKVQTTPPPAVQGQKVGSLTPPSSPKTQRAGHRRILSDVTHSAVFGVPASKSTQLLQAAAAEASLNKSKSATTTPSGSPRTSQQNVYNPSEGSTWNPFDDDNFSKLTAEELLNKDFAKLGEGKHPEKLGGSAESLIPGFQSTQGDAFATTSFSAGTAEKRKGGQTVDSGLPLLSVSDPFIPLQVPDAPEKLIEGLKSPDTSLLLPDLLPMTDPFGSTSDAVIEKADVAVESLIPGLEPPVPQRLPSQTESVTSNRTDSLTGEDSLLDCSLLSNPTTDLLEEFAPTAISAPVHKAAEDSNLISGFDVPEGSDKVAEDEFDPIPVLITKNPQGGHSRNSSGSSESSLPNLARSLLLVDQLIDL

Nc1ncnc2c1ncn2[C@@H]1O[C@H](COP(=O)(O)OP(=O)(O)NP(=O)(O)O)[C@@H](O)[C@H]1O [adenylyl imidodiphosphate] showed an NP40-soluble protein abundance ([1]; concentration: 6mM) of 0.952 ± 0.014, an NP40-soluble protein abundance ([1]; concentration: 8mM) of 0.946 ± 0.028 and an NP40-soluble protein abundance ([1]; concentration: 10mM) of 0.936 ± 0.017. It also gave an NP40-soluble protein abundance ([2]; concentration: 1mM) of 1.13 ± 0.0059, an NP40-soluble protein abundance ([2]; concentration: 2mM) of 1.07 ± 0.091 and an NP40-soluble protein abundance ([2]; concentration: 4mM) of 1.26 ± 0.049. It also gave an NP40-soluble protein abundance ([2]; concentration: 6mM) of 1.24 ± 0.086, an NP40-soluble protein abundance ([2]; concentration: 8mM) of 1.358 ± 0.011 and an NP40-soluble protein abundance ([2]; concentration: 10mM) of 1.29 ± 0.02. It also gave an NP40-soluble protein abundance ([3]; concentration: 1mM) of 0.998 ± 0.029, an NP40-soluble protein abundance ([3]; concentration: 2mM) of 0.998 ± 0.03 and an NP40-soluble protein abundance ([3]; concentration: 4mM) of 0.971 ± 0.024. For the same compound, the NP40-soluble protein abundance ([3]; concentration: 6mM) was 1.01 ± 0.016, the NP40-soluble protein abundance ([3]; concentration: 8mM) was 0.991 ± 0.03 and the NP40-soluble protein abundance ([3]; concentration: 10mM) was 0.996 ± 0.0047. The NP40-soluble protein abundance ([4]; concentration: 1mM) was 0.946 ± 0.021, the NP40-soluble protein abundance ([4]; concentration: 2mM) was 1 ± 0.057 and the NP40-soluble protein abundance ([4]; concentration: 4mM) was 0.951 ± 0.032. It also gave an NP40-soluble protein abundance ([4]; concentration: 6mM) of 0.972 ± 0.029, an NP40-soluble protein abundance ([4]; concentration: 8mM) of 0.962 ± 0.018 and an NP40-soluble protein abundance ([4]; concentration: 10mM) of 0.96 ± 0.016. It also gave an NP40-soluble protein abundance ([5]; concentration: 1mM) of 1.07 ± 0.02, an NP40-soluble protein abundance ([5]; concentration: 2mM) of 1.11 ± 0.041 and an NP40-soluble protein abundance ([5]; concentration: 4mM) of 1.11 ± 0.026. It also gave an NP40-soluble protein abundance ([5]; concentration: 6mM) of 1.09 ± 0.024, an NP40-soluble protein abundance ([5]; concentration: 8mM) of 1.08 ± 0.02 and an NP40-soluble protein abundance ([5]; concentration: 10mM) of 1.11 ± 0.012.
